PubChem BioAssay (NCI)
About 83,000 compounds went through this panel and 20% of them were active in at least one assay; those are over-represented in the sample as a whole.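 In brief: 96-well plates, 48 h treatment, single concentration, percent growth endpoint.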 The source made the active and inactive calls. Rule for the calls: active = growth percent below 10; inactive = the rest.

Columns and labels:
Assay in all cases: NCI-60 one-dose screen, 48 h (100 = growth as untreated, 0 = no growth, -100 = all killed)
Details in all cases: 10 µM unless noted
RPMI-8226 leukemia = test system: RPMI-8226 leukemia
OVCAR-8 ovarian = test system: OVCAR-8 ovarian
OVCAR-5 ovarian = test system: OVCAR-5 ovarian
OVCAR-4 ovarian = test system: OVCAR-4 ovarian
SK-OV-3 ovarian = test system: SK-OV-3 ovarian
IGROV1 ovarian = test system: IGROV1 ovarian
OVCAR-3 ovarian = test system: OVCAR-3 ovarian
HS 578T breast = test system: HS 578T breast
NCI/ADR-RES ovarian = test system: NCI/ADR-RES ovarian

Measured: growth

Cc1cc2nc3ccc(N=Nc4ccc(N(C)C)cc4)cc3n(-c3ccccc3)c-2cc1=N
active: RPMI-8226 leukemia -63.5% | OVCAR-8 ovarian -22% | OVCAR-5 ovarian -78.5% | OVCAR-4 ovarian -93.2% | SK-OV-3 ovarian -78% | IGROV1 ovarian -88.8% | OVCAR-3 ovarian -85% | HS 578T breast -25.3% | NCI/ADR-RES ovarian 4.97%

CCOC(=O)Cn1c(=O)c2c(c3ccccc3n2C)n2nnc(-c3ccccc3)c12
inactive: RPMI-8226 leukemia 136% | OVCAR-8 ovarian 106% | OVCAR-5 ovarian 70.9% | OVCAR-4 ovarian 104% | SK-OV-3 ovarian 103% | IGROV1 ovarian 68.7% | OVCAR-3 ovarian 109% | HS 578T breast 107% | NCI/ADR-RES ovarian 102%

COc1ccc2c(c1)nc(NNC(=O)c1cnccn1)c1cccn12
inactive: RPMI-8226 leukemia 23.5% | OVCAR-8 ovarian 24.1% | OVCAR-5 ovarian 42.3% | OVCAR-4 ovarian 17.5% | SK-OV-3 ovarian 26.5% | IGROV1 ovarian 16.3% | OVCAR-3 ovarian 15.3% | HS 578T breast 78.2%
active: NCI/ADR-RES ovarian 9.97%

N#Cc1ccc(NC(=O)c2sc3nc4c(cc3c2N)C(=O)CCC4)cc1
inactive: RPMI-8226 leukemia 95.7% | OVCAR-8 ovarian 105% | OVCAR-5 ovarian 89.2% | OVCAR-4 ovarian 106% | SK-OV-3 ovarian 106% | IGROV1 ovarian 113% | OVCAR-3 ovarian 114% | HS 578T breast 111% | NCI/ADR-RES ovarian 106%

CCOC(=O)/C(C#N)=C\Nc1ccc2ncnc(Nc3ccc(Cl)cc3Cl)c2c1
inactive: RPMI-8226 leukemia 79.5% | OVCAR-8 ovarian 87% | OVCAR-5 ovarian 82.2% | OVCAR-4 ovarian 95.1% | SK-OV-3 ovarian 97% | IGROV1 ovarian 55% | OVCAR-3 ovarian 67.6% | HS 578T breast 75.5% | NCI/ADR-RES ovarian 85.4%

CCOC(=O)c1nc(Nc2ccc(C(C)=O)cc2)sc1C
inactive: RPMI-8226 leukemia 103% | OVCAR-8 ovarian 103% | OVCAR-5 ovarian 99.5% | OVCAR-4 ovarian 96.4% | SK-OV-3 ovarian 107% | IGROV1 ovarian 103% | OVCAR-3 ovarian 105% | HS 578T breast 105% | NCI/ADR-RES ovarian 101%

CN(C)c1ccc2nc3ccc(=[N+](C)C)c([N+](=O)[O-])c-3sc2c1
inactive: RPMI-8226 leukemia 21.5% | OVCAR-8 ovarian 12.7% | SK-OV-3 ovarian 59.2% | IGROV1 ovarian 20% | HS 578T breast 37%
active: OVCAR-5 ovarian -7.81% | OVCAR-4 ovarian 0.851% | OVCAR-3 ovarian -12.5% | NCI/ADR-RES ovarian 7.62%

COc1ccc(C(=O)C(C)C)c2ccccc12
inactive: RPMI-8226 leukemia 82.5% | OVCAR-8 ovarian 126% | OVCAR-5 ovarian 98% | OVCAR-4 ovarian 108% | SK-OV-3 ovarian 107% | IGROV1 ovarian 128% | OVCAR-3 ovarian 120% | HS 578T breast 90.8% | NCI/ADR-RES ovarian 107%

C#Cc1cccc(NC(=O)Nc2ccccc2NC(=O)CCl)c1
inactive: RPMI-8226 leukemia 10.7% [8.25 µM] | SK-OV-3 ovarian 85.3% [8.25 µM]
active: OVCAR-8 ovarian -13.6% [8.25 µM] | OVCAR-5 ovarian -26% [8.25 µM] | OVCAR-4 ovarian -33.4% [8.25 µM] | IGROV1 ovarian -54.4% [8.25 µM] | OVCAR-3 ovarian -74.8% [8.25 µM] | HS 578T breast -1.15% [8.25 µM] | NCI/ADR-RES ovarian -2.56% [8.25 µM]

COc1c(B(O)O)cc(F)cc1-c1nc2ccc3[nH]ncc3c2c2c1CCCC2
inactive: OVCAR-8 ovarian 16.1% | OVCAR-5 ovarian 15.4% | OVCAR-4 ovarian 25.8% | SK-OV-3 ovarian 19.3% | IGROV1 ovarian 10.6% | OVCAR-3 ovarian 11.9% | NCI/ADR-RES ovarian 16.1%
active: RPMI-8226 leukemia -9.77% | HS 578T breast -2.19%

c1ccc(-c2nc3nonc3nc2-c2ccccc2)cc1
inactive: RPMI-8226 leukemia 71.9% | OVCAR-8 ovarian 72.8% | OVCAR-5 ovarian 82.3% | OVCAR-4 ovarian 22.7% | SK-OV-3 ovarian 74% | IGROV1 ovarian 60.8% | OVCAR-3 ovarian 12.8% | HS 578T breast 64.3% | NCI/ADR-RES ovarian 74.4%

COc1ccc(S(=O)(=O)n2cc(C3OC(c4cc(OC)c(OC)c(OC)c4)=NN3C(C)=O)c3ccccc32)cc1OC (centres undefined)
inactive: RPMI-8226 leukemia 61.5% | OVCAR-8 ovarian 80.9% | OVCAR-5 ovarian 85.8% | OVCAR-4 ovarian 77.9% | SK-OV-3 ovarian 96.6% | IGROV1 ovarian 83.5% | OVCAR-3 ovarian 112% | HS 578T breast 92.3% | NCI/ADR-RES ovarian 81.7%

O=C(N/N=C/c1c(Cl)cccc1Cl)c1ccc(C(F)(F)F)nc1Nc1cccc(C(F)(F)F)c1
active: OVCAR-3 ovarian -58% | NCI/ADR-RES ovarian -4.2%
inactive: RPMI-8226 leukemia 13.8% | OVCAR-8 ovarian 18.7% | OVCAR-5 ovarian 20.5% | OVCAR-4 ovarian 13.1% | SK-OV-3 ovarian 15% | IGROV1 ovarian 12.4% | HS 578T breast 11.4%

Cc1nc2ccccc2c(/C=C/c2ccc(Cl)cc2)c1C(=O)/C=C/c1cccs1
inactive: RPMI-8226 leukemia 53.4% | OVCAR-8 ovarian 74.9% | OVCAR-5 ovarian 92.6% | OVCAR-4 ovarian 60.7% | SK-OV-3 ovarian 78.5% | IGROV1 ovarian 46.6% | OVCAR-3 ovarian 82.2% | HS 578T breast 86.7% | NCI/ADR-RES ovarian 80.7%

COc1ccc(N2C(=O)C(Oc3ccccc3)C2c2ccc(C)cc2)cc1 (centres undefined)
inactive: RPMI-8226 leukemia 106% | OVCAR-8 ovarian 91.8% | OVCAR-5 ovarian 100% | OVCAR-4 ovarian 93.4% | SK-OV-3 ovarian 106% | IGROV1 ovarian 102% | OVCAR-3 ovarian 112% | HS 578T breast 94% | NCI/ADR-RES ovarian 101%

COc1ccc(/C=C/c2c(C(=O)/C=C/c3ccc(Cl)cc3)c(C)nc3ccccc23)cc1
inactive: OVCAR-8 ovarian 20.9% | OVCAR-5 ovarian 16.9% | OVCAR-4 ovarian 40.6% | SK-OV-3 ovarian 64.5% | IGROV1 ovarian 13.6% | HS 578T breast 34.4% | NCI/ADR-RES ovarian 12.4%
active: RPMI-8226 leukemia -28.6% | OVCAR-3 ovarian -4.96%

COc1ccc(-c2[nH]ncc2-c2cc3c(c(OC)c2)OCC(=O)N3)cc1
active: OVCAR-3 ovarian -4.58% | HS 578T breast -2.19%
inactive: RPMI-8226 leukemia 29.3% | OVCAR-8 ovarian 23.5% | OVCAR-5 ovarian 36.7% | OVCAR-4 ovarian 54.4% | SK-OV-3 ovarian 19.8% | IGROV1 ovarian 38.2% | NCI/ADR-RES ovarian 29.7%

COc1cc(/C=C/C(=O)/C=C/c2cc(OC)c3c(c2OC)OCO3)c(OC)c2c1OCO2
active: OVCAR-8 ovarian 2.45% | OVCAR-3 ovarian 0.304%
inactive: RPMI-8226 leukemia 15.7% | OVCAR-5 ovarian 81.8% | OVCAR-4 ovarian 32% | SK-OV-3 ovarian 78.2% | IGROV1 ovarian 29.8% | HS 578T breast 63.8% | NCI/ADR-RES ovarian 28.3%

COc1cc(CCC[P+](c2ccccc2)(c2ccccc2)c2ccccc2)c(OC)c2c1OCO2
inactive: RPMI-8226 leukemia 10.4% | OVCAR-5 ovarian 64.6% | OVCAR-4 ovarian 11.1% | SK-OV-3 ovarian 27.2% | IGROV1 ovarian 32.5% | HS 578T breast 38.4% | NCI/ADR-RES ovarian 98.5%
active: OVCAR-8 ovarian 9.83% | OVCAR-3 ovarian 5%

C[C@H]1[C@H]2[C@H]3CC[C@@H]4[C@@]5(C)CC[C@H](O)C(C)(C)[C@@H]5CC[C@@]4(C)[C@]3(C)CC[C@]23CO[C@]1(C)[C@@H](C(=O)/C=C\c1cccnc1)C3
inactive: OVCAR-8 ovarian 35.1% | OVCAR-5 ovarian 121% | OVCAR-4 ovarian 49% | SK-OV-3 ovarian 77.8% | IGROV1 ovarian 80.6% | OVCAR-3 ovarian 46.7% | HS 578T breast 82% | NCI/ADR-RES ovarian 78.9%
active: RPMI-8226 leukemia 9.55%

OC(COc1ccccc1)CN1CCN(c2ccc(Cl)cc2)CC1 (centres undefined)
inactive: RPMI-8226 leukemia 95.1% | OVCAR-8 ovarian 93.9% | OVCAR-5 ovarian 111% | OVCAR-4 ovarian 97.6% | SK-OV-3 ovarian 102% | IGROV1 ovarian 124% | OVCAR-3 ovarian 100% | HS 578T breast 100% | NCI/ADR-RES ovarian 101%

Cc1ccc(C2CC(c3ccc(Nc4ccnc5cc(Cl)ccc45)cc3)=NN2C=O)cc1 (centres undefined)
inactive: RPMI-8226 leukemia 19.8% | OVCAR-8 ovarian 59.8% | OVCAR-5 ovarian 94.8% | OVCAR-4 ovarian 38.7% | SK-OV-3 ovarian 84.8% | IGROV1 ovarian 48.2% | OVCAR-3 ovarian 30.6% | HS 578T breast 61.8% | NCI/ADR-RES ovarian 42.3%

BrCCCc1n(Cc2ccc3ccccc3c2)c2ccccc2[n+]1Cc1ccc2ccccc2c1
inactive: NCI/ADR-RES ovarian 58.3%
active: RPMI-8226 leukemia -58.8% | OVCAR-8 ovarian -69.2% | OVCAR-5 ovarian -4.99% | OVCAR-4 ovarian -24.7% | SK-OV-3 ovarian -38.2% | IGROV1 ovarian -71.9% | OVCAR-3 ovarian -71.5% | HS 578T breast -48.2%

COc1ccc2c(c1)c(-c1nn3cc(-c4cccs4)nc3s1)cn2C
inactive: RPMI-8226 leukemia 68.8% | OVCAR-8 ovarian 85.3% | OVCAR-5 ovarian 66.5% | OVCAR-4 ovarian 70.6% | SK-OV-3 ovarian 84.8% | IGROV1 ovarian 52.9% | OVCAR-3 ovarian 96.4% | HS 578T breast 45.1% | NCI/ADR-RES ovarian 80.3%

C=C(C)[C@@H]1CC[C@]2(N=C=O)CC[C@]3(C)[C@H](CC[C@@H]4[C@@]5(C)Cc6c([nH]c7ccccc67)C(C)(C)[C@@H]5CC[C@]43C)[C@@H]12
inactive: RPMI-8226 leukemia 18.8% | OVCAR-8 ovarian 70.7% | OVCAR-5 ovarian 92.9% | OVCAR-4 ovarian 72.7% | SK-OV-3 ovarian 89.4% | IGROV1 ovarian 84.3% | OVCAR-3 ovarian 89.2% | HS 578T breast 92% | NCI/ADR-RES ovarian 83.5%

CN(C)CC#Cc1ccc2ncc(C#N)c(Nc3ccc(F)c(Cl)c3)c2c1
active: IGROV1 ovarian 3.51%
inactive: RPMI-8226 leukemia 50.3% | OVCAR-8 ovarian 45.2% | OVCAR-5 ovarian 54.8% | OVCAR-4 ovarian 38.1% | SK-OV-3 ovarian 17.4% | OVCAR-3 ovarian 54.9% | HS 578T breast 52.1% | NCI/ADR-RES ovarian 42.9%
